{
  "source": "PubChem BioAssay AID686978",
  "about": "(National Center for Advancing Translational Sciences (NCATS), 2013)",
  "note": "Hit rate of the full screen: of about 420,000 compounds, about 64,000 (15%) were called active. Not shown: some 27% with an inconclusive outcome. These entries were drawn from the full list. Unmarked numbers belong to inactive results. Calls come from the whole dose curve; as a rule, active = well fitted inhibition curve with a large enough effect; inconclusive = small, poorly fitted or top-dose-only effect; inactive = flat fitted curve, though single readings scatter. % is set by controls: 0 for no effect and ±100 for the full control effect; potency is the fitted concentration of half-maximal effect.",
  "data": [
    {"assay": "qHTS for Inhibitors of human tyrosyl-DNA phosphodiesterase 1 (TDP1): qHTS in cells in absence of CPT; note: nearly all actives have a fitted effect of over 55% in size", "conditions": "DT40 Tdp1-/- hTDP1 cells, no CPT, ATP luminescence, 48 h; activity change, negative = growth inhibition: at 46.2 µM (top of the series)", "excerpt": "Human tyrosyl-DNA phosphodiesterase 1 (TDP1) is a novel repair gene, and we propose to use it as a new target for anticancer drug development. TDP1 is not an essential protein, but under treatment with topoisomerase I poison (camptothecin: CPT), TDP1 works as a critical factor for cell survival. To directly identify novel TDP1 inhibitors active in a cellular environment, we have knocked-out the Tdp1 gene in chicken DT40 cells (Tdp1-/-) and generated a complemented counterpart cells that contains a stable transfection of the human TDP1 gene (Tdp1-/-;hTDP1 cells). For the primary screen, Tdp1-/-;hTDP1 cells will be exposed to small molecules in the presence or absence of CPT, and their growth kinetics will be evaluated after 48 hours by measuring ATP activity. […] The hit compounds will then be evaluated in the presence or absence of CPT using Tdp1-/- cells. […] In tertiary assays, biochemical gel-based assays will be used to assess whether the hit compounds specifically target TDP1.\nTo this end, we have screened this cell line against the MLSMR in two primary screens. In one screen we add CPT and in the other we screen in the absence of CPT; this AID represents the screen where CPT was absent.\nNIH Chemical Genomics Center [NCGC]\nNIH Molecular Libraries Probe Centers Network [MLPCN]\nAssay Submitter (PI): Yves Pommier, NCI\nDT40-hTDP1 cells without 20 nM Camptothecin (add 20 microL of DMSO in 1 L of cell culture medium) were dispensed at 400 cells/5microL/well in tissue culture treated 1536-well white wall/solid bottom assay plates (Greiner Bio-One North America, NC, U.S.A.) using a Multidrop Combi 8 channel dispenser (Thermo Fisher, Waltham, MA, USA). 23 nL compounds and controls were transferred using the pin tool (Kalypsys, San Diego, CA, USA) to the assay plates. The assay plates were then incubated at 37 masculineC for a minimum 48 hr. Three microL of Cell Titer Glo solution was added to the plates and incubated at RT in dark for 30 min. Luminescence was read using ViewLux (Perkin Elmer) with 1 sec exposure slow speed, high gain and 2x binning.", "units": {"activity change, negative = growth inhibition": "%"}, "values": [
      {"molecule": "CCOc1ccc(NC(=O)[C@H](C)NC(=O)C2CC(=O)N(c3ccc(OC)cc3)C2)cc1", "note": "(stereo partly drawn)", "activity change, negative = growth inhibition": 33.1},
      {"molecule": "Cc1cccc(C(=O)Nc2ccccc2C(=O)NCc2cccnc2)c1", "activity change, negative = growth inhibition": -2.04},
      {"molecule": "COc1ccc(CCNC(=O)c2c3c(nc4ccccc24)C(=O)N(C2CCCCC2)C3)cc1OC", "Potency": "23.1 µM (active)"},
      {"molecule": "COC(=O)c1c(C(=O)OC)c(-c2cccc(C)c2)n2c1CS(=O)C2", "note": "(stereo not drawn)", "activity change, negative = growth inhibition": -0.626},
      {"molecule": "CC1=C(C(=O)Nc2ccc(Cl)cc2)C(c2ccco2)NC(=O)N1", "note": "(stereo not drawn)", "activity change, negative = growth inhibition": -5.62},
      {"molecule": "COC(=O)CCC(=O)N1CCCC(CO)(Cc2ccccc2)C1", "note": "(stereo not drawn)", "activity change, negative = growth inhibition": -38.2},
      {"molecule": "O=C(CCN1C(=O)c2ccccc2C1=O)Nc1ccncc1", "activity change, negative = growth inhibition": -9.9},
      {"molecule": "CSc1nn(Cc2cccc(C)c2)c(N)c1S(=O)(=O)c1ccccc1", "Potency": "18.4 µM (active)"},
      {"molecule": "COc1cccc(CNC(=O)c2cc(=O)[nH]c3ccc(S(=O)(=O)N4CCCCC4)cc23)c1", "activity change, negative = growth inhibition": -11.7},
      {"molecule": "CCCCCCNC(=O)O[C@H]1CN(C(=O)OC(C)C)N(C(=O)OC(C)C)[C@@H]2CN(S(=O)(=O)c3ccc(C)cc3)C[C@]12O", "Potency": "16.4 µM (active)"},
      {"molecule": "Cc1cc(C)c(C#N)c(SCc2[nH]nc3c2C(c2ccccc2)C(C#N)=C(N)O3)n1", "note": "(stereo not drawn)", "activity change, negative = growth inhibition": -2.46},
      {"molecule": "COc1ccc(NC(=O)c2cccc3c2C(=O)N(CC2CCCO2)C3)cc1OC", "note": "(stereo not drawn)", "Potency": "23.1 µM (active)"},
      {"molecule": "CCOC(=O)c1c(Cc2ccc(Cl)cc2)c[nH]c1C", "activity change, negative = growth inhibition": -25.9},
      {"molecule": "CCNC(=O)N1CCNC(=O)C1CC(=O)Nc1ccc(C(=O)OCC)cc1", "note": "(stereo not drawn)", "activity change, negative = growth inhibition": 4},
      {"molecule": "O=C1OC(Cc2ccccc2)C(c2ccccc2)C1=O", "note": "(stereo not drawn)", "activity change, negative = growth inhibition": -11.7},
      {"molecule": "Cc1cc(C(=O)NCCCc2ccccc2)no1", "activity change, negative = growth inhibition": -4.19},
      {"molecule": "Cc1occc1C(=O)N1CCCc2ccccc21", "activity change, negative = growth inhibition": -3.66},
      {"molecule": "CN1CCN(Cc2c(O)ccc3c2oc(=O)c2ccccc23)CC1", "Potency": "11.6 µM (active)"},
      {"molecule": "CCc1nnc(SCc2cccc(F)c2)nc1CC", "activity change, negative = growth inhibition": -0.858},
      {"molecule": "CCCOc1ccc(NC(=O)C2CCCNC2=O)cc1", "note": "(stereo not drawn)", "activity change, negative = growth inhibition": 0.653},
      {"molecule": "CC(C)(C)NC(=O)Cn1cnc([N+](=O)[O-])n1", "activity change, negative = growth inhibition": -7.99},
      {"molecule": "CCC(C(=O)Nc1ncccn1)(C(F)(F)F)C(F)(F)F", "activity change, negative = growth inhibition": -8.1},
      {"molecule": "OC(C#CCN1CCOCC1)(c1ccccc1)C1CCCCC1", "note": "(stereo not drawn)", "activity change, negative = growth inhibition": -19},
      {"molecule": "O=C(/C=C/c1ccc(F)cc1)NCCNC(=O)/C=C/c1ccc(F)cc1", "activity change, negative = growth inhibition": 4.93},
      {"molecule": "Cc1nn(-c2ccccc2)c(C)c1C(=O)OCC(=O)NC(=O)NC1CCCCC1", "Potency": "29.1 µM (active)"},
      {"molecule": "Cc1cn(C)c(CC(=O)NCc2ccc(Cl)cc2)c1C(=O)O", "activity change, negative = growth inhibition": 10.2},
      {"molecule": "CCN(CC(=O)NC(C)C)C(=O)CCNC(=O)c1ccc(Cl)cc1", "activity change, negative = growth inhibition": -22.4},
      {"molecule": "COc1ccc(C(=O)CCC(=O)Nc2ccc(Cl)cc2)cc1", "activity change, negative = growth inhibition": 20.7},
      {"molecule": "O=C1/C(=C/c2coc3ccc(O)cc3c2=O)SC(=S)N1c1ccccc1", "Potency": "16.4 µM (active)"},
      {"molecule": "CC1=CC(C)(C)NC(=S)N1NC(=O)c1ccccc1Cl", "activity change, negative = growth inhibition": -4.62},
      {"molecule": "CN1C(=O)CC(N2CCN(c3ccccn3)CC2)C1=O", "note": "(stereo not drawn)", "activity change, negative = growth inhibition": -6.92},
      {"molecule": "O=S(=O)(c1ccc(F)cc1)N1CCN(Cc2ccccc2C(F)(F)F)CC1", "activity change, negative = growth inhibition": -14.4},
      {"molecule": "COc1c(C=O)c(CCN(C)C(=O)c2ccc(F)cc2)cc2c1OCO2", "activity change, negative = growth inhibition": -2.12},
      {"molecule": "COC(=O)C[C@H]1C=C[C@@H](NS(=O)(=O)c2ccc(C)cc2)[C@@H](CO)O1", "activity change, negative = growth inhibition": 1.99},
      {"molecule": "Cc1c(NC(=O)CN2C(=O)C(=O)N(Cc3ccccc3)C2=O)c(=O)n(-c2ccccc2)n1C", "activity change, negative = growth inhibition": 7.02},
      {"molecule": "Cc1ccccc1CN1CCN(C(=O)c2cccc(F)c2)CC1", "activity change, negative = growth inhibition": -24.2},
      {"molecule": "COc1ccc2cc(C(=O)NCC3CCCO3)[nH]c2c1", "note": "(stereo not drawn)", "activity change, negative = growth inhibition": 0.844},
      {"molecule": "CCN1CCC(=NNC(=O)c2ccc(C)c([N+](=O)[O-])c2)CC1", "activity change, negative = growth inhibition": -6.49},
      {"molecule": "Cc1onc(C(=O)NN)c1-c1csc(COc2ccccc2)n1", "activity change, negative = growth inhibition": -4.22},
      {"molecule": "O=[N+]([O-])c1ccc(NC(=S)N2CCN(c3ccccn3)CC2)cc1", "Potency": "11.6 µM (active)"},
      {"molecule": "O=C(CCCN1C(=O)c2ccccc2C1=O)Oc1ccc(Cl)cc1", "activity change, negative = growth inhibition": -8},
      {"molecule": "C[N+]1(CC(O)COc2ccccc2)CCN(C(=O)c2ccc([N+](=O)[O-])cc2)CC1", "note": "(stereo not drawn)", "activity change, negative = growth inhibition": 5.86},
      {"molecule": "O=c1c(-c2ccccc2)cnc2n1CCS2", "activity change, negative = growth inhibition": 19.4},
      {"molecule": "O=C(COC(=O)C12CC3CC(CC(O)(C3)C1)C2)NC12CC3CC(CC(C3)C1)C2", "activity change, negative = growth inhibition": -25.9},
      {"molecule": "CC(C)(C)OC(=O)C[C@@H]1C/C=C\\C[C@@H](CC(=O)N[C@H](CO)Cc2ccccc2)C(=O)NC[C@@H](c2ccccc2)OC1=O", "Potency": "20.6 µM (active)"},
      {"molecule": "Cc1ccccc1CNC(=O)Cn1c(C)c2cnn(-c3ccccc3)c(=O)c2c1C", "activity change, negative = growth inhibition": -15.3},
      {"molecule": "O=C(Nc1ccc(F)cc1)C(=O)c1cn(CC(=O)N2CCOCC2)c2ccccc12", "activity change, negative = growth inhibition": 2.69},
      {"molecule": "O=C(COC(=O)c1ccc(S(=O)(=O)N2CCCCCC2)cc1)Nc1ccccc1C(F)(F)F", "activity change, negative = growth inhibition": 1.22},
      {"molecule": "CC(C)Cc1nnc(NC(=O)CCc2ccccc2)s1", "activity change, negative = growth inhibition": -6.82},
      {"molecule": "Cc1ncc2c(c1CNS(=O)(=O)N(C)C)CCN(C(=O)c1ccccc1F)C2", "activity change, negative = growth inhibition": -14.2},
      {"molecule": "CCOc1ccc(C(=O)NC2CCN(S(=O)(=O)CC)CC2)cc1", "activity change, negative = growth inhibition": -14.8},
      {"molecule": "Cc1ccccc1S(=O)(=O)NC(=O)C1(C)CCN1C(=O)Cc1ccc(Cl)cc1Cl", "note": "(stereo not drawn)", "activity change, negative = growth inhibition": 3.67},
      {"molecule": "COc1ccc(NS(=O)(=O)c2cccc(C(=O)NCCc3ccc(S(N)(=O)=O)cc3)c2)cc1", "activity change, negative = growth inhibition": -13.7}
    ]}
  ]
}
